# Data reported in PubChem BioAssay (NCATS).
# Results filed as inconclusive are left out. Where a call stands in place of a potency, no number is given. A number with no mark means an inactive call. Activity calls are given as the source filed them. The call rests on the fitted dose curve; in most records, active means well fitted curve in the direction sought with a large enough effect; inconclusive means small, poorly fitted or top-dose-only effect, or another doubt; inactive means no such curve, though single readings can be large; an effect the other way counts as inactive or inconclusive.
# Assays:
# [1] = system: UISO; assay: qHTS assay to identify novel small-molecules to repurpose for Merkel cell carcinoma treatment (AID 1296009); details: MCC and control cell lines, CellTiter-Glo viability, 72 h; series mostly up to 46 µM; further: nearly all actives have a fitted effect of over 60% in size
# Procedure, shortened: (§1)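 After compound transfer in DMSO, plates were kept 72 hr at 37 degree celsius. Luminescent ATP signal from CellTiter-Glo served as viability measure, normalized against DMSO and no-cell controls.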
# [2] = system: WaGa; assay: as above; details: MCC and control cell lines, CellTiter-Glo viability, 72 h; series mostly up to 46 µM
# Procedure, shortened: as §1
# [3] = system: C33A; assay: Primary qHTS to identify gynecologic anti-cancer compounds using libraries of approved drugs and bioactive compounds (AID 1345084); details: Gynecologic cancer cell panel viability, ATPlite luminescence, 48 h; series mostly up to 57.5 µM; further: nearly all actives have a fitted effect of over 55% in size; further: potency means the concentration at half of the fitted maximal effect
# Procedure, shortened: (§2)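 Cells, 1,000 per well, were allowed to settle for 16 h at 37 C before compound addition. Five concentrations were tested for 48 h, and viability was read by ATPlite luminescence after 15 min at room temperature.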
# [4] = system: CASKI; assay: as above; details: Gynecologic cancer cell panel viability, ATPlite luminescence, 48 h; series mostly up to 57.5 µM
# Procedure, shortened: as §2
# [5] = system: Es-2; assay: as above; details: Gynecologic cancer cell panel viability, ATPlite luminescence, 48 h; series mostly up to 57.5 µM
# Procedure, shortened: as §2
# [6] = system: HeLa; assay: as above; details: Gynecologic cancer cell panel viability, ATPlite luminescence, 48 h; series mostly up to 57.5 µM
# Procedure, shortened: as §2
# [7] = system: Hek293T; assay: as above; details: Gynecologic cancer cell panel viability, ATPlite luminescence, 48 h, control line for the selectivity index; series mostly up to 57.5 µM
# Procedure, shortened: as §2
# [8] = system: JEG-3; assay: as above; details: Gynecologic cancer cell panel viability, ATPlite luminescence, 48 h; series mostly up to 57.5 µM
# Procedure, shortened: as §2
# [9] = system: OV90; assay: as above; details: Gynecologic cancer cell panel viability, ATPlite luminescence, 48 h; series mostly up to 57.5 µM
# Procedure, shortened: as §2
# [10] = system: PA-1; assay: as above; details: Gynecologic cancer cell panel viability, ATPlite luminescence, 48 h; series mostly up to 57.5 µM
# Procedure, shortened: as §2
# [11] = system: SKOV3; assay: as above; details: Gynecologic cancer cell panel viability, ATPlite luminescence, 48 h; series mostly up to 57.5 µM
# Procedure, shortened: as §2
# [12] = system: Tov-21-G; assay: as above; details: Gynecologic cancer cell panel viability, ATPlite luminescence, 48 h; series mostly up to 57.5 µM
# Procedure, shortened: as §2
# [13] = system: Tov112D; assay: as above; details: Gynecologic cancer cell panel viability, ATPlite luminescence, 48 h; series mostly up to 57.5 µM
# Procedure, shortened: as §2
# [14] = system: CAOV3; assay: as above; details: Gynecologic cancer cell panel viability, ATPlite luminescence, 48 h; series mostly up to 57.5 µM
# Procedure, shortened: as §2
# [15] = Drug repurposing screens with cells derived from glioblastoma tumor samples (AID 1345199); details: GBM patient neurospheres viability, ATP luminescence, 48 h; further: nearly all actives have a fitted effect of over 40% in size; further: potency means the concentration at half of the fitted maximal effect
# Procedure, shortened: (§3)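 Four patient lines of CD133+ GBM neurospheres were screened at several concentrations; hits were retested in those lines plus three slower-growing GBM lines, using 48-hour treatment and ATP-based viability.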
# [16] = system: astro; assay: as above; details: viability, ATP luminescence, 48 h; series mostly up to 45.9 µM
# Procedure, shortened: as §3
# [17] = at 45.9 µM (top of the series), tumour line B
# [18] = at 45.9 µM (top of the series), tumour line D
# [19] = at 46.1 µM (top of the series), tumour line C
SMILES,Potency [1],Potency [2],Potency [3],Potency [4],Potency [5],Potency [6],Potency [7],Potency [8],Potency [9],Potency [10],Potency [11],Potency [12],Potency [13],Potency [14],"activity, negative = cell killing [15, 17] [%]","activity, negative = cell killing [15, 18] [%]","activity, negative = cell killing [15, 19] [%]",Potency ([15]; tumour line A),Potency [16]
CC(C)C(=O)Nc1cccc(C2CN3CCSC3=N2)c1 (stereo not given),inactive,inactive,inactive,inactive,inactive,inactive,inactive,inactive,inactive,inactive,inactive,inactive,inactive,,,,,,
C=CC[N+]1([C@H]2C[C@H]3[C@@H]4CC[C@H]5C[C@H](OC(C)=O)[C@@H](N6CCCCC6)C[C@]5(C)[C@H]4CC[C@]3(C)[C@H]2OC(=O)CC)CCCCC1,inactive,inactive,inactive,inactive,inactive,inactive,inactive,inactive,,inactive,inactive,inactive,inactive,inactive,-10,-23,-14.4,6.31 µM (active),inactive
CC[C@@H]([C@H](C)O)n1ncn(-c2ccc(N3CCN(c4ccc(OC[C@@H]5CO[C@@](Cn6cncn6)(c6ccc(F)cc6F)C5)cc4)CC3)cc2)c1=O,inactive,inactive,11.2 µM (active),,,inactive,,inactive,15.8 µM (active),,15.8 µM (active),,,inactive,,,,,
C[N+]1(CC2COC(c3ccccc3)(c3ccccc3)O2)CCCCC1 (stereo not given),inactive,inactive,inactive,inactive,inactive,inactive,inactive,inactive,,inactive,,inactive,inactive,inactive,-10.9,-20.2,-16.6,,inactive
